Drawing on ChEMBL document CHEMBL1157539, “Thousands of chemical starting points for antimalarial lead identification” (Nature, 2010), this text covers Inhibition for five compounds.

The structures appear in SMILES notation.

The subject of the assay is HepG2. Put plainly: GSK_TCMDC: Percent inhibition of human HepG2 cell line. Test compounds present at 10uM. The class given is functional.
For the compound `CC(C)(C)c1ccc(CN2CCC(CNC(=O)c3cc(-c4cccc(C(F)(F)F)c4)cs3)C2)cc1.O=C(O)C(F)(F)F` (stereo not given), the Inhibition (as a rule, the change of the read-out against control, counted positive when it falls) was determined as 80%.
Compound `CN(C)CCCOc1ccc(CN2CC[C@H](NC(=O)c3ccc(Cl)c(Cl)c3)C2)c2ccccc12.O=C(O)C(F)(F)F` registered an Inhibition of 81%.
The compound `O=C(Nc1ccc(-c2nc3ccccc3[nH]2)cc1)c1cccc([N+](=O)[O-])c1` returned an Inhibition of 45%.
The result for `COc1ccc(Nc2ccnc3cc(Cl)ccc23)cc1OC` reads 36%; that for `O=C(/C=C/c1ccc(Cl)c(Cl)c1)NCCCCCN1CCCN(C(=O)Nc2ccc([N+](=O)[O-])cc2)CC1`, 32%.
